This is an account of results in PubChem BioAssay (NCATS).

The structures appear in SMILES notation. Results filed as inconclusive are left out. Active and inactive are the calls of the source. The call rests on the fitted dose curve; in most records, active means well fitted inhibition curve with a large enough effect; inconclusive means small, poorly fitted or top-dose-only effect; inactive means flat fitted curve, though single readings scatter.
Potency means the concentration at half of the fitted maximal effect.

This assay can be described thus: BET inhibitor-based combinations targeting novel dependencies in MECOM-rearranged (r) AML: AML-194 cell line (AID 2202237; further: nearly all actives have a fitted effect of over 40% in size;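 on viability (% of control): plate controls were vehicle wells for no effect and wells without cells for full effect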). The note with it: AML-194 (MECOM-r AML) viability, CellTiter-Glo, 48 h; series mostly up to 46 µM; viability (% of control): at the top concentration. Put shortly:
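A 48 hr incubation preceded viability reading by CellTiter-Glo, with 15 min room-temperature development. Dose series had 11 points; normalization used DMSO and empty wells; AUC was computed and mean-centered per line as Z-AUC.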
On the technique in general: Cellular ATP, detected with luciferase, serves as a proxy for viable cell number.
In the case of `CN(C)CCOC(c1ccccc1)c1ccccc1`, the “viability (% of control)” value is 110% (inactive).
On the same count and under the same terms, next, `NCCCC(N)(C(=O)O)C(F)F` (centres undefined): 111% (inactive); `N[C@@H](Cc1ccc(O)c(O)c1)C(=O)O`: 106% (inactive).
Regarding `CC(=O)[C@]1(O)Cc2c(O)c3c(c(O)c2[C@@H](O[C@H]2C[C@H](N)[C@H](O)[C@H](C)O2)C1)C(=O)c1ccccc1C3=O`, the Potency is 235 nM (active).
